The text below walks through data of ChEMBL document CHEMBL1961873, “Compounds: GSK PKIS; Assays: Nanosyn kinase panel” (2012).

One assay concerns the target Tyrosine-protein kinase SYK (Homo sapiens) (UniProt P43405). Conditions: at 1 µM.
As usually defined, the inhibition is the drop in the measured response relative to a control, in per cent. On to `CCS(=O)(=O)c1ccc(OC)c(Nc2ncc(-c3cccc(OC)c3)o2)c1`, for which the inhibition is -2.39%.
The same measure, in the same setting: then `Cc1ccc2c(-c3ccnc(Nc4cccc(C(F)(F)F)c4)n3)c(-c3ccccc3)nn2n1`, with -5.34%; and `CN(C)C(=O)O[C@H]1CN[C@H](C#Cc2cc3ncnc(Nc4ccc(OCc5cccc(F)c5)c(Cl)c4)c3s2)C1`, with -0.76%; and `COc1cccc(-n2nc(C)c3c(N/N=C(\C)c4ccncc4)ncnc32)c1`, with 2.38%.
The same measure, in the same setting: then `CCn1c(-c2nonc2N)nc2ccc(F)cc21`, with -1.93%; and `Cc1cc(Cl)cc2c1NC(=O)C2=NNc1ccc(S(N)(=O)=O)cc1`, with 0.95%.
Still for that read-out and setting: then `CN1CCN(C(=O)c2ccc(NC(=O)Nc3ccc(N(C)c4ccnc(Nc5ccc(CS(C)(=O)=O)cc5)n4)cc3)cc2)CC1`, with -2.49%; and `C[C@@H](Oc1cc(-n2cnc3ccc(OCC4CCN(C)CC4)cc32)sc1C(N)=O)c1ccccc1C(F)(F)F`, with 0.25%.
With `Cc1nc(-c2ccccc2)n2nc(NCCCN3CCOCC3)ncc12`, the inhibition came out at 3.52%.
As for `CN(C)C(=O)O[C@@H]1CN[C@@H](C#Cc2cc3ncnc(Nc4ccc(OCc5cccc(F)c5)c(Cl)c4)c3s2)C1`, the inhibition is 0.74%.
As for `c1ccc(Nc2ncc(-c3ccccc3)o2)cc1`, the inhibition came to 3.14%.
Turning to `COc1cccc(-n2ncc3c(N/N=C/c4ccc(S(C)(=O)=O)cc4)ncnc32)c1`, the inhibition is -1.66%.
Same read-out and setting: then `OCc1ccc(-c2nc(-c3ccccn3)c(-c3ccc4c(c3)OCO4)[nH]2)cc1`, with -0.31%; and `c1ccc(Cc2nc3ccc(Nc4ncnc5ccccc45)cc3[nH]2)cc1`, with -0.79%; and `CC(C)c1ccc2c(c1)NC(=O)/C2=N/Nc1ccc(S(N)(=O)=O)cc1`, with 1.53%.
Same read-out and setting: to `NC(=O)c1cccc(Nc2nccc(Nc3cccc(F)c3)n2)c1` belongs -2.49%.
Same read-out and setting: to `COc1cc2ncn(-c3cc(OCc4ccccc4S(C)(=O)=O)c(C#N)s3)c2cc1OC` belongs -2.95%.
Consider `COc1cccc(-n2ncc3c(N/N=C/c4ccc(C)cc4)ncnc32)c1`, for which the inhibition was 0.76%.
On the same count and under the same terms, then `CN(C)CCCn1c(-c2nonc2N)nc2cnccc21`, with 0.37%; and `O=C1Nc2ccc(-c3cccnc3)cc2C1=Cc1cc(Br)c(O)c(Br)c1`, with -2.96%; and `N#Cc1c(NC(=O)c2ccccc2F)sc2c1CCCC2`, with 0.42%.
Same read-out and setting: to `CCOc1nccc2c1nc(-c1nonc1N)n2CC` belongs 1.57%.
Same read-out and setting: then `COC(=O)c1cncc(/C=C/c2c(C)cc(O)cc2C)c1`, with -1.42%; and `Cc1cc(O)cc(C)c1/C=C/c1cncc(C(=O)N(C)C)c1`, with 2.96%; and `NS(=O)(=O)c1ccc(NC=C2C(=O)Nc3ccc4ncsc4c32)cc1`, with 3.68%.
Regarding `Cc1ccc(Nc2ccnc(Nc3cccc(C(N)=O)c3)n2)cc1O`, the inhibition was found to be 14.2%.
The same measure, in the same setting: to `CC(C)c1ccc(Nc2nccc(-c3cnn4ncccc34)n2)cc1` belongs 9.02%.
On the same count and under the same terms, then `NS(=O)(=O)c1cccc(Nc2cc(-c3ccc(F)cc3)n[nH]2)c1`, with -1%; and `Cc1ccc(NC(=O)CC2CC2)cc1-c1ccc(C(=O)NCC2CC2)cc1`, with 0.5%; and `N#Cc1cccc(Nc2nccc(-c3cnn4ncccc34)n2)c1`, with 53.2%.
Turning to `NS(=O)(=O)c1ccc(N/N=C2\C(=O)Nc3ccc(Cl)cc32)cc1`, the inhibition is -3.16%.
Still for that read-out and setting: then `Nc1ccc(C#Cc2cncnc2Nc2ccc(OCc3cccc(F)c3)c(Cl)c2)cc1`, with -2.35%; and `Nc1nccc(-c2c(-c3ccc(F)cc3)nn3cc(C(F)(F)F)ccc23)n1`, with -1.5%.

A further assay has as its target T1, Tyrosine-protein kinase Tec (Homo sapiens) (UniProt P42680).
T1 sequence (whole entry): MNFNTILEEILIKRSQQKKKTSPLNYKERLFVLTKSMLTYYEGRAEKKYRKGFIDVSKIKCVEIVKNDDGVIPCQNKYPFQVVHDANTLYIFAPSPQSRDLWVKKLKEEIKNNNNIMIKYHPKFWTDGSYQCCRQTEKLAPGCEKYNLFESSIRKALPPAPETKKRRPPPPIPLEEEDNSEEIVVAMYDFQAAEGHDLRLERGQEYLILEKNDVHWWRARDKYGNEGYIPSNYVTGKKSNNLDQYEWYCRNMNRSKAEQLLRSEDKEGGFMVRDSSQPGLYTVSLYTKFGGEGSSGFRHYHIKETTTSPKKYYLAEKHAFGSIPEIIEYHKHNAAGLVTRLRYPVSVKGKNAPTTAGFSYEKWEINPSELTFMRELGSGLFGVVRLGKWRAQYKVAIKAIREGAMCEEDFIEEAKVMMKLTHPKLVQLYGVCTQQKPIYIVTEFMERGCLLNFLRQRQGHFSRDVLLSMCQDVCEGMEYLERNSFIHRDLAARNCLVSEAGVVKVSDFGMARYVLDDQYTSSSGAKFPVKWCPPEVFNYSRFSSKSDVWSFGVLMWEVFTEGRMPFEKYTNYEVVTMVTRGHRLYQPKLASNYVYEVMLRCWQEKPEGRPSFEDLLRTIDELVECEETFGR
Conditions: at 0.1 µM.
For the compound `CCS(=O)(=O)c1ccc(OC)c(Nc2ncc(-c3cccc(OC)c3)o2)c1`, the inhibition amounted to 8.3%.
The same measure, in the same setting: to `Cc1ccc2c(-c3ccnc(Nc4cccc(C(F)(F)F)c4)n3)c(-c3ccccc3)nn2n1` belongs 8.8%.
Still for that read-out and setting: then `CN(C)C(=O)O[C@H]1CN[C@H](C#Cc2cc3ncnc(Nc4ccc(OCc5cccc(F)c5)c(Cl)c4)c3s2)C1`, with 3.98%; and `COc1cccc(-n2nc(C)c3c(N/N=C(\C)c4ccncc4)ncnc32)c1`, with 1.82%; and `CCn1c(-c2nonc2N)nc2ccc(F)cc21`, with 6.29%.
Take `Cc1cc(Cl)cc2c1NC(=O)C2=NNc1ccc(S(N)(=O)=O)cc1`: the inhibition worked out at 2.23%.
On the same count and under the same terms, to `CN1CCN(C(=O)c2ccc(NC(=O)Nc3ccc(N(C)c4ccnc(Nc5ccc(CS(C)(=O)=O)cc5)n4)cc3)cc2)CC1` belongs 10.1%; to `C[C@@H](Oc1cc(-n2cnc3ccc(OCC4CCN(C)CC4)cc32)sc1C(N)=O)c1ccccc1C(F)(F)F`, -1.52%; to `Cc1nc(-c2ccccc2)n2nc(NCCCN3CCOCC3)ncc12`, 2.69%.
On the same count and under the same terms, to `CN(C)C(=O)O[C@@H]1CN[C@@H](C#Cc2cc3ncnc(Nc4ccc(OCc5cccc(F)c5)c(Cl)c4)c3s2)C1` belongs 2.88%; to `c1ccc(Nc2ncc(-c3ccccc3)o2)cc1`, 4.25%; to `COc1cccc(-n2ncc3c(N/N=C/c4ccc(S(C)(=O)=O)cc4)ncnc32)c1`, -0.19%.
Still for that read-out and setting: then `OCc1ccc(-c2nc(-c3ccccn3)c(-c3ccc4c(c3)OCO4)[nH]2)cc1`, with 7.61%; and `c1ccc(Cc2nc3ccc(Nc4ncnc5ccccc45)cc3[nH]2)cc1`, with 4.4%; and `CC(C)c1ccc2c(c1)NC(=O)/C2=N/Nc1ccc(S(N)(=O)=O)cc1`, with 1.22%.
Regarding `NC(=O)c1cccc(Nc2nccc(Nc3cccc(F)c3)n2)c1`, the inhibition was determined as 6.51%.
Still for that read-out and setting: then `COc1cc2ncn(-c3cc(OCc4ccccc4S(C)(=O)=O)c(C#N)s3)c2cc1OC`, with 7.94%; and `COc1cccc(-n2ncc3c(N/N=C/c4ccc(C)cc4)ncnc32)c1`, with 6.46%.
The same measure, in the same setting: then `CN(C)CCCn1c(-c2nonc2N)nc2cnccc21`, with 4%; and `O=C1Nc2ccc(-c3cccnc3)cc2C1=Cc1cc(Br)c(O)c(Br)c1`, with 3.68%; and `N#Cc1c(NC(=O)c2ccccc2F)sc2c1CCCC2`, with -1.7%.
Regarding `CCOc1nccc2c1nc(-c1nonc1N)n2CC`, the inhibition is 3.96%.
Take `COC(=O)c1cncc(/C=C/c2c(C)cc(O)cc2C)c1`: the inhibition amounted to 6.12%.
On the same count and under the same terms, then `Cc1cc(O)cc(C)c1/C=C/c1cncc(C(=O)N(C)C)c1`, with 3.84%.
On the same count and under the same terms, then `NS(=O)(=O)c1ccc(NC=C2C(=O)Nc3ccc4ncsc4c32)cc1`, with 5.73%; and `CN(c1ccc(NC(=O)Nc2ccc(OC(F)(F)F)cc2)cc1)c1ccnc(Nc2cccc(S(N)(=O)=O)c2)n1`, with 0.44%; and `Cc1ccc(Nc2ccnc(Nc3cccc(C(N)=O)c3)n2)cc1O`, with 18%.
Turning to `CC(C)c1ccc(Nc2nccc(-c3cnn4ncccc34)n2)cc1`, the inhibition came out at 2.28%.
On the same count and under the same terms, then `NS(=O)(=O)c1cccc(Nc2cc(-c3ccc(F)cc3)n[nH]2)c1`, with 3.27%; and `Cc1ccc(NC(=O)CC2CC2)cc1-c1ccc(C(=O)NCC2CC2)cc1`, with 5.07%.
The same measure, in the same setting: to `N#Cc1cccc(Nc2nccc(-c3cnn4ncccc34)n2)c1` belongs 8.87%; to `NS(=O)(=O)c1ccc(N/N=C2\C(=O)Nc3ccc(Cl)cc32)cc1`, 4.2%; to `Nc1ccc(C#Cc2cncnc2Nc2ccc(OCc3cccc(F)c3)c(Cl)c2)cc1`, -0.48%.
Same read-out and setting: to `Nc1nccc(-c2c(-c3ccc(F)cc3)nn3cc(C(F)(F)F)ccc23)n1` belongs 0.64%.
